Measured values published in PubChem BioAssay AID1347416 (National Center for Advancing Translational Sciences (NCATS), 2020).
The whole screen tested about 4,100 compounds, of which about 1,600 (39%) were called active. Roughly 25% stayed inconclusive and do not appear here. Calls come from the whole dose curve; as a rule, active = well fitted inhibition curve with a large enough effect; inconclusive = small, poorly fitted or top-dose-only effect; inactive = no such curve, though single readings can be large or run the other way. The list shows a part of the results.

Test: qHTS Validation assay for Inhibitors of Plasmodium falciparum Dd2 growth in vitro; note: nearly all actives have a fitted effect of over 70% in size
Details: P. falciparum Dd2 in RBCs, SYBR Green growth, 72 h; series mostly up to 28.7 µM; activity change, negative = inhibition: at the top concentration
Outline: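 P. falciparum Dd2-infected red blood cells (2.5% hematocrit, 0.3% parasitemia) grown 72 h at 37 °C under 5% O2 with compounds in a titration, 29 uM to 0.5 nM final. Growth read as SYBR Green-1 fluorescence after ~16 h lysis; artesunate 300 nM as positive control.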
% is set by controls: 0 for no effect and ±100 for the full control effect; potency is the fitted concentration of half-maximal effect.

Activity change, negative = inhibition, inactive:
COc1ccc(-c2noc(-c3cccn3CC(=O)Nc3cc(C)ccc3C)n2)cc1F -19.7%, O=C(NCc1nnc2ccc(-c3ccccc3)nn12)c1ccoc1 16.5%, CN(Cc1ccccc1F)C1CCc2ccccc21 (stereo not drawn) -5.87% [at 43.1 µM], Cc1noc(C(C)N(C)C(=O)c2cc(COc3ccccc3F)[nH]n2)n1 (stereo not drawn) 47.1%, CC(=O)N1Cc2ccccc2CC2(CCN(Cc3ccccn3)CC2)C1 17.5%, Cc1ccc(C)c(-c2cc3c(=O)n(CCNC(=O)c4cccc(F)c4)ccn3n2)c1 -22.4%, Cc1cc(C)c(Cn2c(=O)n(CCCCC(=O)NCc3ccccc3Cl)c(=O)c3ccccc32)c(C)c1 33.1%, COc1cc2c(cc1OC)CN(C(=O)c1cccs1)CC2 -20.1%, O=C(NCC1CC1)c1cccc(OC2CN(CC3CC=CCC3)C2)c1 (stereo not drawn) -22.2%, COc1cccc(OCCn2cc(C(=O)c3ccco3)c3ccccc32)c1 54.6%, COc1ccc(NC(=O)c2cc3n(n2)CC(c2ccc(Cl)cc2)OC3)cc1Cl (stereo not drawn) 20.3%, O=C(NC1CCN(c2cc(-c3cccs3)[nH]n2)C1)c1cccs1 (stereo not drawn) -18.2%, CNC(=O)[C@H]1C[C@H](Oc2ccccc2)CN1C(=O)CCc1nc2ccccc2[nH]1 4.06%, O=C(Nc1ccc(F)cc1)Nc1nnc(SCC(=O)N2CCCCC2)s1 -27.1%, Cc1ccc(S(=O)(=O)NCc2nc3nc(C)cc(C)n3n2)c(C)c1 12.5%, Cc1ccc2c(c1)COc1c3ccc(C(=O)O)cc3nn1-2 5.75%, COc1ccc(-c2cc(N3CCCC(NC(=O)c4cccc(F)c4)C3)n[nH]2)cc1 (stereo not drawn) -11.7%, NS(=O)(=O)c1ccc(NC(=O)CN2C(=O)COc3ccc(Cl)cc32)cc1 13.6%, CCCc1noc(-c2cccn3c(CNC(=O)c4ccccc4OCC)nnc23)n1 -8.26%, CN1C(=O)CS(=O)(=O)C12CCN(C(=O)c1cc(F)ccc1Cl)CC2 33.6%, O=C1COc2ccc(-c3ccsc3)nc2CN1 40.8% [at 57.5 µM], COC(=O)C1=C(C)Nc2nnnn2C1c1ccccc1Cl (stereo not drawn) 15.4%, CN(CC1CCOCC1)S(=O)(=O)c1ccc(F)c(Cl)c1 28.6%, CC1=C[C@@H](CNS(C)(=O)=O)[C@H](C(C)C)C[C@H]1Cc1nnc(-c2ccccc2F)o1 18.4% [at 43.1 µM], CC1CCC2(CC1)NC(=O)N(CC(=O)Nc1ccc(Cl)cc1)C2=O (stereo not drawn) 3.07%, CCS(=O)(=O)N1CC(F)(F)C[C@H]1c1nc(CCOC)no1 13.7%, CCNC(=O)N1CC[C@H]2CC(=O)N([C@H](C(N)=O)C(C)C)CC[C@H]2C1 37.8% [at 43.1 µM], Cc1ccccc1CN1CCc2nc(C(=O)NCCOc3ccccc3)oc2CC1 21.9% [at 43.1 µM], CCn1cc(C(=O)N2CCN(c3cc(Cl)ccc3C)CC2)c(=O)c2cc(S(=O)(=O)N3CCCCC3)ccc21 35.7%, CC(C)c1nc2oc3c(NCC4CCCO4)ncnc3c2c2c1CCC2 (stereo not drawn) -24.5%, CCN1C(=O)C2CC3(CCN(C(=O)CCc4nc5ccccc5[nH]4)CC3)CN2C1=O (stereo not drawn) 13.2%, Cc1cn2nc(C(=O)NCc3ccccc3F)cc2c(N(C)Cc2ccccc2)n1 -11.1%, O=C(COc1ccc(-c2nnc3n2CCCC3)cc1)Nc1cccc(Br)c1 -17.9%

Potency, active:
Cc1c(O)c(CN2CCCCC2)cc2c1oc(=O)c1ccccc12 0.75 µM, CC(NCc1ccccc1O)C12CC3CC(CC(C3)C1)C2 (stereo not drawn) 0.0944 µM, COc1ncc(-c2cc(C(=O)NCc3c(C)cc(C)[nH]c3=O)c3c(c2)N(C(C)C)CCO3)cn1 9.44 µM, O=c1c([N+](=O)[O-])cccn1Cc1ccc(F)cc1Cl 4.73 µM, COc1ccc(-c2c3c(nc4sc(C(=O)Nc5ccc(Cl)cc5)c(N)c24)CC(C)(C)CC3=O)cc1 0.376 µM, COc1ccc(C2CC(c3cccs3)=NN2C(=O)c2ccc(Br)o2)cc1 (stereo not drawn) 5.31 µM, CCc1ccc(Oc2c(C(F)(F)F)oc3c(CN4CCN(C)CC4)c(O)ccc3c2=O)cc1 0.75 µM, CCCC(O)(c1ccc(Cl)cc1)C(CN1CCOCC1)c1ccc(Cl)cc1 (stereo not drawn) 4.73 µM, CCn1cc(CN2CCC(N3CC(OCC4CC4)C34CCCCC4)CC2)cn1 (stereo not drawn) 8.41 µM, CC(=O)Nc1cccc(OCc2nnc(C(=O)N3CCC[C@@H]3C(c3ccccc3)c3ccccc3)n2-c2ccccc2)c1 10.6 µM, COc1ccc2nc(C[C@@H]3C[C@@H](C(C)C)[C@H](CNCc4ccccn4)C=C3C)[nH]c2c1 0.769 µM, COC(=O)[C@]1(C)CCC[C@@]2(C)C3CC[C@@]4(C)C[C@]3(CCC21)CC(=O)N4Cc1ccc(OC)cc1 (stereo partly drawn) 3.76 µM, Cc1ccc(CN2COc3cc(C)c4c(oc(=O)c5ccccc54)c3C2)cc1 1.33 µM, CCOC(=O)C1=Nc2ccccc2C1=[N+]=[N-] 4.22 µM, CCOc1cc(CNCC(O)c2ccccc2)cc(Cl)c1OC (stereo not drawn) 3.35 µM, COc1ccc(-n2cc(CNCCCn3ccnc3)c(-c3ccccc3Cl)n2)cc1 3.35 µM, COc1ccccc1C(=O)N1CCC2(CC1)OC(=O)N(Cc1ccccc1C#N)C2(C)c1ccccc1 (stereo not drawn) 15 µM, CN(Cc1ccc(-n2cccn2)cc1)CC1CCN(CCc2ccc(F)cc2)CC1 10.6 µM, O=C(c1cccc(O)c1)N1CC=C(c2cnc3cnc(-c4ccccc4)cn23)CC1 9.68 µM, COc1ccc(-c2nc3sc(CCNC(=O)c4ccc(C(C)(C)C)cc4)c(C)n3n2)cc1 2.11 µM, CCOC(=O)c1sc(NC(=O)C2c3ccccc3Oc3ccccc32)c(C(=O)OCC)c1C 2.66 µM, CC(C)(C)OC(=O)N1CCC(c2c(C(=O)NCCN3CCC(Cc4ccccc4)CC3)cnn2-c2ccc(F)cc2)CC1 5.31 µM, CCCN1C(CC(C)C)=NS(=O)(=O)c2cc(NC(=O)c3ccco3)ccc21 7.5 µM, c1ccc(-[n+]2nc(Nc3cccc4ccccc34)sc2-c2c3ccccc3cc3ccccc23)cc1 5.96 µM, Cc1ccc(C)c(N2CCN(CCCNC(=O)c3cnn(-c4ccc(F)cc4)c3C3CCN(C(=O)OC(C)(C)C)CC3)CC2)c1 2.66 µM
